Measured values as given in PubChem BioAssay AID1671202 (University of Kansas High Throughput Screening Laboratory, 2021).
Screen size: about 190,000 compounds; about 6,900 (3.6%) were called active. No stated cut-off is given here; in the data, active means inhibition above about 50%; inactive means the rest. The list comes from a sample in which actives are over-represented; it also holds similar structures and randomly drawn compounds.

Target: Huntingtin (Homo sapiens) (UniProt P42858)
Test: mutant huntingtin-calmodulin interaction inhibitors – biochemical, AlphaScreen, primary screen (AID 1671202);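 further: 0% = both proteins with DMSO and 100% = one protein alone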
Details: AlphaScreen His-mHTT/GST-CaM binding, luminescence; at 15 µM, active compounds read high

Huntingtin (Homo sapiens), sequence (P42858 whole entry, looked up, stated change not applied): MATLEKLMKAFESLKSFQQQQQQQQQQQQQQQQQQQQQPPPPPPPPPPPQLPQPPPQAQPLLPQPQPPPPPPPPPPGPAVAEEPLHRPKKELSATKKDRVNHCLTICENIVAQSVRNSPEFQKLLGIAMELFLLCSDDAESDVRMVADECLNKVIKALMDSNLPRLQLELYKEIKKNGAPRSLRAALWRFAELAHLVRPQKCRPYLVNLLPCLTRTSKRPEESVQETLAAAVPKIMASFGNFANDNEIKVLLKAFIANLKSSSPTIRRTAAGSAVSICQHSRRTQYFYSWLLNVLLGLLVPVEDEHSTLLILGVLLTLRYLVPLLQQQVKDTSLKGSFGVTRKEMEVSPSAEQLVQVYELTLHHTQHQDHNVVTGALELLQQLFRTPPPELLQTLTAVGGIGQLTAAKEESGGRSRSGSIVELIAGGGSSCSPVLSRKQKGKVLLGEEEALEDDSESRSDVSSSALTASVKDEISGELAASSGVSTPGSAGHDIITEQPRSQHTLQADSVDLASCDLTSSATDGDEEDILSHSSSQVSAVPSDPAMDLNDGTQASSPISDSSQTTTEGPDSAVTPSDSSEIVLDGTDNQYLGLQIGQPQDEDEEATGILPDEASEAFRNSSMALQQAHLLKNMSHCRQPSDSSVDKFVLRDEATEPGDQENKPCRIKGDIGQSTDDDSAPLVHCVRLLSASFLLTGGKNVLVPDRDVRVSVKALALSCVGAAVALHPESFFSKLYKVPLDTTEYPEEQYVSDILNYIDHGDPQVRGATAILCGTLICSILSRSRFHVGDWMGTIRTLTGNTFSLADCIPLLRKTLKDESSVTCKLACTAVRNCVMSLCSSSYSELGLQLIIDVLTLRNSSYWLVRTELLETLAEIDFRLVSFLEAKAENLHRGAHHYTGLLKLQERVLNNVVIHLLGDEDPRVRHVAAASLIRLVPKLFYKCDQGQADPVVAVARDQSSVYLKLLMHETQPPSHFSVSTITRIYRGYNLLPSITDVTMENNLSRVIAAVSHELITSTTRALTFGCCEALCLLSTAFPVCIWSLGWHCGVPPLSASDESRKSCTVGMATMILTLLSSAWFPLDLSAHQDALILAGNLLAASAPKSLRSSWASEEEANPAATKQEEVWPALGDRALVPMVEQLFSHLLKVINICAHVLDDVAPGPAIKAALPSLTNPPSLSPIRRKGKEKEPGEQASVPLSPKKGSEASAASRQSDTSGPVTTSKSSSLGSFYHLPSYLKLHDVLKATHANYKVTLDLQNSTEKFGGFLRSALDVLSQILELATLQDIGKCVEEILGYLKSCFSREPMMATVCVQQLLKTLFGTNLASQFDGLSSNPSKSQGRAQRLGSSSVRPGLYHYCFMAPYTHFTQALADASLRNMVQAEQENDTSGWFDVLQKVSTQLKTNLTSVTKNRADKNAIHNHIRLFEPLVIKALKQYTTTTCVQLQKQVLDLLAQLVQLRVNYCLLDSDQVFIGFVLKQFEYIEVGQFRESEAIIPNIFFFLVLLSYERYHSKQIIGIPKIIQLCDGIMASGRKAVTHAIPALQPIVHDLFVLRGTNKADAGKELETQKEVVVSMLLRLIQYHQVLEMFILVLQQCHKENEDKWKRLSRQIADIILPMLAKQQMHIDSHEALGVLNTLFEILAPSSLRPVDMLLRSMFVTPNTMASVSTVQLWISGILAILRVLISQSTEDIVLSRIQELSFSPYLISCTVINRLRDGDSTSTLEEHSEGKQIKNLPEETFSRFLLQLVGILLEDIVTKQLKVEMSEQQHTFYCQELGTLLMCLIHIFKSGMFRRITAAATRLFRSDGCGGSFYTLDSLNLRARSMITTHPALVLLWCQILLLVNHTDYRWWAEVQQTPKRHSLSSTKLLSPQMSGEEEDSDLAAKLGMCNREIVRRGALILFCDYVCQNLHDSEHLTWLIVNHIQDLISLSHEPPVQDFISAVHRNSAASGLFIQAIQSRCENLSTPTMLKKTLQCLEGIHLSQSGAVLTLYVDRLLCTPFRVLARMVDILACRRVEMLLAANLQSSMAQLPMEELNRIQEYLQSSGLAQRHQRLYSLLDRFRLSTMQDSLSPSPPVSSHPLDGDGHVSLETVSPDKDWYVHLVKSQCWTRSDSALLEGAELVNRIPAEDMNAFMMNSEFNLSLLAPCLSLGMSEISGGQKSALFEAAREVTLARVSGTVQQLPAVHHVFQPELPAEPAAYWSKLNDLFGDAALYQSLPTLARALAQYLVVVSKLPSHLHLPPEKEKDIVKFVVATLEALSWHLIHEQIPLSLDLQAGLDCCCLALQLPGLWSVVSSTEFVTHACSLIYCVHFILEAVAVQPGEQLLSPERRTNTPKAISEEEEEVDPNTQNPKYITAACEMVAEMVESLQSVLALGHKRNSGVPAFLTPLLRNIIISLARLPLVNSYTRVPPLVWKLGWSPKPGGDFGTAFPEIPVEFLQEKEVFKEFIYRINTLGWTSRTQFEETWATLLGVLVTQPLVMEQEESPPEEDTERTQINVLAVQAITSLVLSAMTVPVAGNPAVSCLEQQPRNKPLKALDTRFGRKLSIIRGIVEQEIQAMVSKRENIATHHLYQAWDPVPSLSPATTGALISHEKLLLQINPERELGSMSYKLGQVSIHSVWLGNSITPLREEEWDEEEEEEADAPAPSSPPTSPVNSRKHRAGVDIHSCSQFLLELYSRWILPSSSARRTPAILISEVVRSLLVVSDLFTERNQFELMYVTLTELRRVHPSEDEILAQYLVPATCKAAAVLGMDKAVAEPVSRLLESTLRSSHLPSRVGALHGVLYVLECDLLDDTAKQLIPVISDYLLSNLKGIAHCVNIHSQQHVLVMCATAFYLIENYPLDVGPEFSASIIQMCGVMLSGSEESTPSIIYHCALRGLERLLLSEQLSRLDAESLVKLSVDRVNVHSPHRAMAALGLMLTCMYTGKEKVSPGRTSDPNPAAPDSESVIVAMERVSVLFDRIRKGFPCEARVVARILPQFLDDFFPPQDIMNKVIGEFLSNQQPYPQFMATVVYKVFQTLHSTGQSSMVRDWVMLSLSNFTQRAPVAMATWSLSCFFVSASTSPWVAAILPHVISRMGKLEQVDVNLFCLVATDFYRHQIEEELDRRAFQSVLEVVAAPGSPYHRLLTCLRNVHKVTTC

| SMILES | inhibition |
| --- | --- |
| O=C(Nc1cccc(Cl)c1)C1CCCN(c2nccnc2Oc2ccccc2)C1 (configuration not stated) | -9.65% (inactive) |
| COc1ccc(C(=O)CSc2nc(N)cc(=O)[nH]2)cc1[N+](=O)[O-] | 3.7% (inactive) |
| CN1CCC(=O)N([C@H](CO)Cc2ccccc2)CC1 | -6.6% (inactive) |
| CC1=NN2C(C1)c1ccccc1OC2c1ccc(Cl)cc1 (configuration not stated) | -1% (inactive) |
| C=CCn1c(-c2ccc(Cl)cc2)csc1=Nc1c(C)n(C)n(-c2ccccc2)c1=O | 66% (active) |
| Cc1ccc(-c2ccc(CN3C(C(C)C)C(=O)N(Cc4cn(CCC5OCCO5)nn4)CCS3(=O)=O)cc2)cc1 (configuration not stated) | 14.9% (inactive) |
| COc1ccc(OC)c(CN2CCc3nc(N4CCOCC4)ncc3C2)c1 | 13.8% (inactive) |
| COCCNC(=O)C1Cc2ccccc2N2CCN(c3ccccc3)CC12 (configuration not stated) | 11.4% (inactive) |
| CC(C)n1cnc2cc(CNC(=O)c3ccccn3)ccc21 | 14% (inactive) |
| COCCN1CCC(N2CCCN(C(=O)c3ccc(C)c(F)c3)CC2)C1=O (configuration not stated) | 7.8% (inactive) |
| COCCCNC(=O)C1(C)CCC(=O)N1Cc1ccc(C)cc1 (configuration not stated) | 3.12% (inactive) |
| Cc1ccc2occ(C3Nc4cc(C)c(C)cc4NC4=C3C(=O)CC(C)(C)C4)c(=O)c2c1 (configuration not stated) | 19% (inactive) |
| CN1CCCc2cc(C(CNC(=O)c3ccccc3Cl)N3CCOCC3)ccc21 (configuration not stated) | 19.8% (inactive) |
| CN(C)c1ccc(C(=O)N2N=C(c3ccc(Br)cc3)CC2(O)C(F)(F)F)cc1 (configuration not stated) | 13% (inactive) |
| O[C@H]1CN(Cc2cccs2)[C@@H](c2ccc(Cl)cc2)C[C@@H]1n1cc(C2CC2)nn1 | 98.3% (active) |
| COc1ccc(Br)cc1C=C(NC(=O)c1cc(OC)c(OC)c(OC)c1)C(=O)N1CC2CC(C1)c1cccc(=O)n1C2 (configuration not stated) | 73.4% (active) |
| CCNC(=O)c1csc(-c2cccc(OC)c2)n1 | -7.8% (inactive) |
| Cc1cc(C(=O)N2CC(C(=O)N3CCN(c4ccc(Cl)c(Cl)c4)CC3)C2)no1 | 66.7% (active) |
| O=C(CCC(=O)N1CC2CCCN2c2ccccc21)NCc1cccc(Br)c1 (configuration not stated) | 36.6% (inactive) |
| NNc1nc2sc3c(c2c(=O)n1Cc1ccccc1)CCCC3 | 79.8% (active) |
| COc1ccc(C2=NC3(CCN(CC(=O)NCc4ccc(C)cc4)CC3)NC2=O)cc1 | 18.4% (inactive) |
| COc1ccc(NC(=O)Nc2cccc3cccnc23)cc1 | 11.4% (inactive) |

| SMILES | inhibition |
| --- | --- |
| CC(Oc1ccccc1)C(=O)Nc1nc(-c2ccccc2)cs1 (configuration not stated) | -30% (inactive) |
| COc1cc(C=O)cc(Br)c1OCc1ccccn1 | -0.1% (inactive) |
| Cc1cc(NN)nc(-c2ccccc2O)n1 | 53.5% (active) |
| CCc1onc(C)c1C1CCCN1C(=O)c1nn(C)cc1Cl (configuration not stated) | -0.93% (inactive) |
| O=C(O)CCCCCNS(=O)(=O)c1cccc(C(F)(F)F)c1 | -2% (inactive) |
| CC(=O)C1=C(O)C(=O)N(c2nccs2)C1c1ccc([N+](=O)[O-])cc1 (configuration not stated) | 10.1% (inactive) |
| O=C(Cc1ccccc1)NC(Nc1ccccc1Cl)C(Cl)(Cl)Cl (configuration not stated) | 20% (inactive) |
| CCOc1cccc2cc(C(=O)Nc3nnc(-c4csc(C)n4)o3)oc12 | 54.6% (active) |
| COc1cc(OC)c(OC)cc1/C=C1/CC/C(=C\c2cc(OC)c(OC)cc2OC)C1=O | 23% (inactive) |
| CCOc1ccc(CC(=O)N2CC3CC2CC3NC(=O)c2ccccc2)cc1 (configuration not stated) | 5.36% (inactive) |
| Cc1ccc(CNC(=O)C2(C)CCCN(C(=O)CC(C)C)C2)cc1 (configuration not stated) | -7.13% (inactive) |
| O=C(NC1CC2CC1N(C(=O)NCCc1ccccc1)C2)c1cccnc1 (configuration not stated) | 0.1% (inactive) |
| COc1ccccc1NC(CNS(=O)(=O)c1ccc(Cl)cc1)c1ccccc1 (configuration not stated) | 64% (active) |
| Cc1ccccc1N1CCN(C/C=C/c2ccccc2[N+](=O)[O-])CC1 | 35.9% (inactive) |
| COc1ccc(-n2c3c(cc(C(=O)N4CCOCC4)c2=O)C(=O)CC(C)(C)C3)cc1 | -1% (inactive) |
| Cc1cccc(NC(=O)c2cc3c(CO)cnc(C)c3oc2=Nc2ccc(Cl)cc2)c1 | -1% (inactive) |
| COc1cc(/C=C2/C(=O)N(c3ccc(Cl)c(Cl)c3)N=C2C)ccc1O | 79% (active) |
| O=S1(=O)c2cccc3cccc(c23)N1Cc1cccc(F)c1 | -24.4% (inactive) |
| CCOc1ccccc1N1CCN(CC2CC3C=CC2C3)CC1 (configuration not stated) | 3.9% (inactive) |
| O=C1NC(=O)/C(=C/c2ccc(-c3ccccc3[N+](=O)[O-])o2)S1 | 37% (inactive) |
| COc1ccc([N+](=O)[O-])cc1-n1c(C)ccc1C | 51.9% (active) |
| N#Cc1ccc(Sc2nc3ccccc3o2)c([N+](=O)[O-])c1 | 12% (inactive) |

| SMILES | inhibition |
| --- | --- |
| CC(C)N1C(=O)C(C)N(C(=O)NCc2ccc(F)cc2)c2cccnc21 (configuration not stated) | 10.9% (inactive) |
| Cc1ccc(N2CCN(C3CCCCCC3)CC2)cc1 | 7.2% (inactive) |
| CCOc1cc(/C=C2\C(=O)ON=C2C)cc(Br)c1OCc1ccccc1F | 51% (active) |
| COc1ccc(C2=NN3COc4ccc(Cl)cc4C3C2)cc1 (configuration not stated) | 27% (inactive) |
| COc1cc(C(=O)N2CCC(Cc3ccccc3)CC2)c([N+](=O)[O-])cc1OC | 54.1% (active) |
| CC1C(=O)N(c2ccc(Br)cc2)CCN1C(=O)C1CCCC1 (configuration not stated) | -6.1% (inactive) |
| COc1cc(C=Nc2oc(C)c(C)c2C#N)ccc1O | 6% (inactive) |
| Cc1cc(S(=O)(=O)NCc2cccnc2)c(Cl)cc1Cl | -3.6% (inactive) |
| COc1ccc2cc(-c3nnc(NC4CCCCC4)s3)c(=O)oc2c1 | -11% (inactive) |
| Cc1ccc(NC(=O)CN2CCN(c3ccccn3)CC2)cc1F | 2% (inactive) |
| N#C/C(=C\c1cn[nH]c1-c1cccs1)c1nc2ccccc2[nH]1 | 37% (inactive) |
| Cc1nc(-n2cccc2)sc1C(=O)NCc1cc(-c2ccco2)on1 | -1.3% (inactive) |
| CN(C)c1ccc(Nc2nc(-c3ccc(Cl)cc3)cs2)cc1 | 57.2% (active) |
| CC(C)=CC(=O)CC(C)(O)c1ccccc1 (configuration not stated) | 1.5% (inactive) |
| Cc1ccc(-c2nnc(C(=O)c3ccccc3)o2)cc1 | 0.5% (inactive) |
| CC1CN(C(=O)COc2cccc3c2OC(C)(C)C3)CC(C)O1 (configuration not stated) | 1.8% (inactive) |
| Cc1csc(-c2ccc(CNC(=O)c3ccnn3C)cc2)n1 | -3.6% (inactive) |
| Cc1ccc2[nH]cc(CCN3CC(C(=O)Nc4cccc(Br)c4)CC3=O)c2c1 (configuration not stated) | 39.7% (inactive) |
| C=Cc1ccc(CN2C(=O)N(c3ccc(F)cc3)c3ncccc3S2(=O)=O)cc1 | -1.5% (inactive) |
| CC(=O)NCc1cnn(-c2ccc(C(=O)Nc3ccccc3)cc2)c1 | -1.5% (inactive) |
| COc1ccc(C2CC(O)(C#Cc3ccccc3)C(C)C(c3ccc(OC)cc3)N2)cc1 (configuration not stated) | 100% (active) |
| CSc1ccc(C2C=C(c3cccs3)Nc3nnnn32)cc1 (configuration not stated) | 2% (inactive) |

| SMILES | inhibition |
| --- | --- |
| CCc1ccc(/C=C2\C(=O)Nc3ccc(F)cc32)cc1 | 66% (active) |
| COc1ccccc1C(CCNCc1ccccc1)c1ccc2c(c1)OCO2 (configuration not stated) | 47.4% (inactive) |
| Cc1ccc(Sc2nccnc2N2CCC(C(=O)N3CCN(C)CC3)CC2)cc1 | 10.6% (inactive) |
| CC1(C)CC(=O)C2=C(C1)c1c(ccc3ncccc13)NC2c1ccc(O)cc1 (configuration not stated) | 2% (inactive) |
| CCOc1cccc2c1OC(c1ccc(OC)c(OC)c1)N1N=C(c3ccco3)CC21 (configuration not stated) | 45% (inactive) |
| CCNC(=O)C1Cc2ccc(OC)cc2N2CCN(Cc3ccc(Cl)cc3)CC12 (configuration not stated) | 93.9% (active) |
| O=C(CCS(=O)(=O)Cc1ccccc1F)NCCCN1CCCCC1 | 1% (inactive) |
| CC(C)Cn1cc(C(=O)NC2CCCCCC2)c2c3ccccc3n(C)c2c1=O | 1% (inactive) |
| COc1ccc(C2=N/C(=C/c3ccc4c(c3)OCO4)C(=O)O2)c(Br)c1 | 3% (inactive) |
| COc1ccc(C(=O)COc2ccc3c(c2)OC(=Cc2cc(OC)c(OC)c(OC)c2)C3=O)cc1 | 2.6% (inactive) |
| O=C(Nc1ccc(C(F)(F)F)cc1)N1CCc2c(nc[nH]c2=O)C1 | -3.4% (inactive) |
| O=C1C2C(C(=O)N1c1ccccc1[N+](=O)[O-])C1C=CC2C12CC2 (configuration not stated) | 3% (inactive) |
| CCN1C(=Cc2cc[n+](-c3ccccc3)cc2)C=Cc2ccccc21 | 65% (active) |
| Cc1ccccc1NCc1cc(=O)oc2cc(O)c(O)cc12 | 29.6% (inactive) |
| CC(C)N1C/C(=C\c2ccsc2)C(=O)/C(=C/c2ccsc2)C1 | 45% (inactive) |
| O=S(=O)(c1ccc(Cl)cc1)N1CCSC1c1ccccc1Cl (configuration not stated) | -18% (inactive) |
| C[C@H]1[C@H](NC(=O)c2cccc(N(C)C)c2)CC[C@@]23CCCN2C(=O)CCC[C@@H]13 | -15.6% (inactive) |
| Cc1cccc(NC(=O)N2CCc3c(c(-c4nc(C5CC5)no4)nn3C)C2)c1 | 34.8% (inactive) |
| O=C1C(Nc2cccc(Cl)c2)=C(N2CCOCC2)C(=O)c2ccccc21 | 59% (active) |
| Cc1ccc(NC(=O)c2cnn3c2NC(c2ccco2)CC3C(F)(F)F)cc1C (configuration not stated) | -4% (inactive) |
| O=C(O)C1C2CCC3C(CCC21)C3C(=O)O (configuration not stated) | -1.3% (inactive) |
